Several values for one entry are separate records, joined by “and”; a condition that tells them apart may be missing. Identical values can stand only once. Inconclusive results are not listed. Entries that show only a call come without a potency. The source holds several records for some structures; these can differ, active in one and inactive in another. Activity calls are given as the source filed them. Unless noted, calls follow the shape of the full dose curve.

Sequence of KiSS-1 receptor (Homo sapiens) (Q969F8 whole entry, looked up): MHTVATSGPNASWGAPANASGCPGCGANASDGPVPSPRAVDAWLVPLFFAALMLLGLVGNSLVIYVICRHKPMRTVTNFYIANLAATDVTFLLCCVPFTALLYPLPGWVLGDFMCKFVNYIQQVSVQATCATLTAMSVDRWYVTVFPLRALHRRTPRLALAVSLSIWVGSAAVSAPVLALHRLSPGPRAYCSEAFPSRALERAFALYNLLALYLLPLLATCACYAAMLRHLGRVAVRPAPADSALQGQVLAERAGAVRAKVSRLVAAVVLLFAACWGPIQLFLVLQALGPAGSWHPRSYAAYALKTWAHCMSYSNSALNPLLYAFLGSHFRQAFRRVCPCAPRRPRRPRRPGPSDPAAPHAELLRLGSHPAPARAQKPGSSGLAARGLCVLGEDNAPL

Tested on in the first test: not listed separately
Description: Nuclear factor erythroid 2-related factor 2/antioxidant responsive element (Nrf2/ARE) small molecule agonists: luciferase reporter gene qHTS assay in human keratinocytes (AID 1919969). Also: nearly all actives have a fitted effect of over 35% in size. Also: potency is read from the fitted curve at half-maximal effect. As to conditions: KeratinoSens HaCaT ARE-luciferase, luminescence, 24 h; series mostly up to 92.4 µM; activity, positive = activation: at the top concentration.
Regarding `COc1ccc2c(c1OC)C(=O)O[C@@H]2[C@H]1c2cc3c(cc2CCN1C)OCO3`, the “activity, positive = activation” value is -8.85% (inactive).

For `CC(C)(c1ccc(OCC2CO2)cc1)c1ccc(OCC2CO2)cc1` (configuration not stated), the Potency is 27.7 µM (active) and 27.3 µM (active).

`C=CCCl`: the “activity, positive = activation” value is -8.95% (inactive).

Turning to `C/C(=N\NC(=O)Nc1cc(F)cc(F)c1)c1ncccc1C(=O)O`, the Potency entry was “inactive”.

Regarding `C=CCOC(N)=O`, the “activity, positive = activation” value is -7.66% (inactive).

On to `COC(=O)NC(=S)Nc1ccccc1NC(=S)NC(=O)OC`, for which the Potency result is “inactive”.

In the case of `Cc1ccc2c(c1N)C(=O)c1ccccc1C2=O`, the Potency is 60.4 µM (active) and 1.93 µM (active).

For `COP(=O)(OC)C(O)C(Cl)(Cl)Cl` (configuration not stated), the Potency was 43.7 µM (active) and 61.1 µM (active) and inactive.

Regarding `CN(C)N`, the “activity, positive = activation” value was -8.42% (inactive).

With `O=C(O)C(Br)Br`, the Potency result is “inactive”.

With `c1ccc(P(c2ccccc2)c2ccccc2)cc1`, the Potency entry was “inactive”.

Regarding `CN(C)CCC#N`, the Potency entry is “inactive”.

With `c1ccc2c(c1)sc1ccccc12`, the Potency entry is “inactive”.

Consider `CCBr`, for which the “activity, positive = activation” value is 0.304% (inactive).

Another test deals with Gonadotropin-releasing hormone receptor (Homo sapiens) (UniProt P30968). Briefly: Human gonadotropin-releasing hormone receptor (GnRHR) small molecule agonists, calcium flux assay in GnRHR-HEK293 cells (AID 1920063). Also: nearly all actives have a fitted effect of over 35% in size. As to conditions: calcium flux fluorescence, agonist mode; series mostly up to 57.6 µM; activity change: at the top concentration. In a few lines: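 Agonist mode: compounds at 15 concentrations, in triplicate, went onto calcium dye-loaded GnRHR-HEK293 cells. Intracellular calcium was then followed as 480/540 nm fluorescence at 1 s intervals over 3 min.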
Sequence of Gonadotropin-releasing hormone receptor (Homo sapiens) (P30968 whole entry, looked up): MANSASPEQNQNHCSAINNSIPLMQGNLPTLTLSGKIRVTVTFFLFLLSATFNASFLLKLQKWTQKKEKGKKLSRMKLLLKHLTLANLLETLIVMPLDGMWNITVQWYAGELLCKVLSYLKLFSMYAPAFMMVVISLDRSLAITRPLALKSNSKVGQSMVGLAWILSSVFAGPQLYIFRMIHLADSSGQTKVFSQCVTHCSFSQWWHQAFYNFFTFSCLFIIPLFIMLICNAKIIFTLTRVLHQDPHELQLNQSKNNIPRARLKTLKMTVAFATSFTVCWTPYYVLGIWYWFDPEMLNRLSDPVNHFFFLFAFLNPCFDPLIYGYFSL
In the case of `Oc1ccc(C(c2ccc(O)cc2)(C(F)(F)F)C(F)(F)F)cc1`, the “activity change” value was 11.9% (inactive).

Take `O=C(Nc1ccc(Br)cc1)c1cc(Br)cc(Br)c1O`: the Potency entry is “inactive”.

For the compound `c1ccc2c(c1)CCCC2`, the Potency entry was “inactive”.

Take `CC(=[OH+])/C=C(/C)[O-].CC(=[OH+])/C=C(\C)[O-].CC(=[OH+])/C=C(\C)[O-].[Al]`: the “activity change” value was 2.74% (inactive).

In the case of `CCCCCCI`, the “activity change” value is 0.503% (inactive).

For `Oc1ccccc1Cl`, the Potency entry is “inactive”.

On to `Oc1cc(Cl)ccc1Cl`, for which the “activity change” value was 2.02% (inactive).

Turning to `CC(C)(C)C(=O)Cl`, the “activity change” value is -2.4% (inactive).

In the case of `NNC(=S)NN`, the Potency entry was “inactive”.

In the case of `O=[N+]([O-])c1ccc([As](=O)(O)O)cc1`, the Potency result is “inactive”.

As for `O=C(O)C(F)(F)C(F)(F)C(F)(F)C(F)(F)C(F)(F)C(F)(F)C(F)(F)C(F)(F)F`, the “activity change” value was -1.1% (inactive).

Turning to `C=CC1CC=CCC1` (configuration not stated), the “activity change” value is -0.929% (inactive).

For the compound `ClC1C(Cl)C(Cl)C(Cl)C(Cl)C1Cl` (configuration not stated), the Potency entry was “inactive”.

Take `Cc1cccc([N+](=O)[O-])c1`: the Potency result is “inactive”.

Consider `NC(=O)CF`, for which the “activity change” value is -0.577% (inactive).

For the compound `O=C(O)C1C2CCC(O2)C1C(=O)O` (configuration not stated), the Potency entry is “inactive”.

Turning to `COC(=O)c1ccccc1C(=O)OC`, the Potency result was “inactive”.

In the case of `Cc1ccccc1O`, the Potency entry is “inactive”.

As for `CCC12COCN1COC2`, the Potency entry was “inactive”.

As for `C[Si](Cn1cncn1)(c1ccc(F)cc1)c1ccc(F)cc1`, the Potency result was “inactive”.

Regarding `Cc1ccccc1CCl`, the “activity change” value was 1.1% (inactive).

For `N#Cc1cc([N+](=O)[O-])ccc1N`, the “activity change” value was 0.911% (inactive).

In the case of `O=Cc1ccc(Cl)cc1Cl`, the “activity change” value was -1.31% (inactive).

For `CCOC(=O)CC(SP(=S)(OC)OC)C(=O)OCC` (configuration not stated), the Potency result is “inactive”.

With `NCC(O)c1ccc(O)cc1` (configuration not stated), the Potency entry is “inactive”.

For the compound `COc1ccc2c(c1OC)C(=O)O[C@@H]2[C@H]1c2cc3c(cc2CCN1C)OCO3`, the “activity change” value is 3.89% (inactive).

On to `CC(C)(c1ccc(OCC2CO2)cc1)c1ccc(OCC2CO2)cc1` (configuration not stated), for which the Potency result was “inactive”.

As for `C=CCCl`, the “activity change” value is -1.22% (inactive).

As for `C/C(=N\NC(=O)Nc1cc(F)cc(F)c1)c1ncccc1C(=O)O`, the Potency entry was “inactive”.

As to `C=CCOC(N)=O`, the “activity change” value is -0.143% (inactive).

For the compound `COC(=O)NC(=S)Nc1ccccc1NC(=S)NC(=O)OC`, the Potency result was “inactive”.

`Cc1ccc2c(c1N)C(=O)c1ccccc1C2=O`: the Potency result is “inactive”.

With `COP(=O)(OC)C(O)C(Cl)(Cl)Cl` (configuration not stated), the Potency result is “inactive”.

With `CN(C)N`, the “activity change” value is 0.637% (inactive).

In the case of `O=C(O)C(Br)Br`, the Potency result is “inactive”.

As to `c1ccc(P(c2ccccc2)c2ccccc2)cc1`, the Potency result is “inactive”.

For `CN(C)CCC#N`, the Potency result was “inactive”.

Consider `c1ccc2c(c1)sc1ccccc12`, for which the Potency result is “inactive”.

`CCBr`: the “activity change” value was -1.6% (inactive).

In a further test the target is KiSS-1 receptor (Homo sapiens) (UniProt Q969F8). Description: Human kisspeptin (KISS1R) small molecule agonists, calcium flux assay in KISS1R-HEK293 cells (AID 1920064; active = well fitted activation curve with a large enough effect in the repeat runs). As to conditions: KISS1R-HEK293, calcium flux fluorescence, agonist; series mostly up to 76.8 µM; activation: at the top concentration. An outline of the steps:
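Agonist mode: intracellular calcium rise tracked at 1 s intervals over 3 min (480/540 nm) immediately after compound addition to dye-loaded KISS1R-HEK293 stable cells. Each compound tested at 15 concentrations in triplicate.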
Turning to `Oc1ccc(C(c2ccc(O)cc2)(C(F)(F)F)C(F)(F)F)cc1`, the Potency result was “inactive”.

As to `O=C(Nc1ccc(Br)cc1)c1cc(Br)cc(Br)c1O`, the Potency entry was “inactive”.

With `c1ccc2c(c1)CCCC2`, the Potency result was “inactive”.

Take `CC(=[OH+])/C=C(/C)[O-].CC(=[OH+])/C=C(\C)[O-].CC(=[OH+])/C=C(\C)[O-].[Al]`: the “activation” value was -2.97% (inactive).

With `CCCCCCI`, the “activation” value is -0.486% (inactive).

For `Oc1ccccc1Cl`, the Potency result was “inactive”.

For `Oc1cc(Cl)ccc1Cl`, the Potency entry is “inactive”.

Take `CC(C)(C)C(=O)Cl`: the “activation” value was 4.06% (inactive).

On to `NNC(=S)NN`, for which the Potency entry is “inactive”.

With `O=[N+]([O-])c1ccc([As](=O)(O)O)cc1`, the Potency entry is “inactive”.

In the case of `O=C(O)C(F)(F)C(F)(F)C(F)(F)C(F)(F)C(F)(F)C(F)(F)C(F)(F)C(F)(F)F`, the “activation” value was -2.76% (inactive).

Regarding `C=CC1CC=CCC1` (configuration not stated), the “activation” value is -0.623% (inactive).

Regarding `ClC1C(Cl)C(Cl)C(Cl)C(Cl)C1Cl` (configuration not stated), the Potency entry is “inactive”.

Turning to `Cc1cccc([N+](=O)[O-])c1`, the Potency entry was “inactive”.

As for `NC(=O)CF`, the “activation” value was -0.426% (inactive).

In the case of `O=C(O)C1C2CCC(O2)C1C(=O)O` (configuration not stated), the Potency entry was “inactive”.

`COC(=O)c1ccccc1C(=O)OC`: the Potency entry is “inactive”.

With `Cc1ccccc1O`, the Potency result was “inactive”.

Take `CCC12COCN1COC2`: the Potency entry was “inactive”.

Take `C[Si](Cn1cncn1)(c1ccc(F)cc1)c1ccc(F)cc1`: the Potency result was “inactive”.

For `Cc1ccccc1CCl`, the “activation” value is 0.655% (inactive).

Consider `N#Cc1cc([N+](=O)[O-])ccc1N`, for which the “activation” value was 1.38% (inactive).

Consider `O=Cc1ccc(Cl)cc1Cl`, for which the “activation” value is -0.299% (inactive).

As for `CCOC(=O)CC(SP(=S)(OC)OC)C(=O)OCC` (configuration not stated), the Potency result was “inactive”.

As for `NCC(O)c1ccc(O)cc1` (configuration not stated), the Potency entry was “inactive”.

For `COc1ccc2c(c1OC)C(=O)O[C@@H]2[C@H]1c2cc3c(cc2CCN1C)OCO3`, the “activation” value was -3.69% (inactive).

As for `CC(C)(c1ccc(OCC2CO2)cc1)c1ccc(OCC2CO2)cc1` (configuration not stated), the Potency entry was “inactive”.

In the case of `C=CCCl`, the “activation” value was -1.54% (inactive).

For the compound `C/C(=N\NC(=O)Nc1cc(F)cc(F)c1)c1ncccc1C(=O)O`, the Potency result was “inactive”.

As for `C=CCOC(N)=O`, the “activation” value was -2.15% (inactive).

Turning to `COC(=O)NC(=S)Nc1ccccc1NC(=S)NC(=O)OC`, the Potency result was “inactive”.

Take `Cc1ccc2c(c1N)C(=O)c1ccccc1C2=O`: the Potency entry was “inactive”.

As for `COP(=O)(OC)C(O)C(Cl)(Cl)Cl` (configuration not stated), the Potency result is “inactive”.

`CN(C)N`: the “activation” value was -2.01% (inactive).

Turning to `O=C(O)C(Br)Br`, the Potency entry is “inactive”.

Turning to `c1ccc(P(c2ccccc2)c2ccccc2)cc1`, the Potency entry was “inactive”.

For `CN(C)CCC#N`, the Potency result was “inactive”.

Take `c1ccc2c(c1)sc1ccccc12`: the Potency result was “inactive”.

Take `CCBr`: the “activation” value is -0.172% (inactive).

The values above are taken from PubChem BioAssay (Tox21).
